Shown is part of a subset that was picked to be rich in hits.
BoNT A protease – BoNT/A light chain protease inhibitors, primary screen, biochemical, flow cytometry, MLPCN library | Botulinum neurotoxin type A light chain protease (Clostridium botulinum A str. ATCC 3502) | multiplex microsphere protease substrate cleavage | inhibition, % at 10 µM | actives 0.17% (n = 360,000); in the data active = inhibition above about 30%; inconclusive = no clear call, values can overlap the other calls; also: plate controls were buffer without enzyme for full effect and enzyme alone for no effect
BoNT F protease – BoNT/F light chain protease inhibitors, primary screen, biochemical, flow cytometry, MLPCN library; Botulinum neurotoxin type F light chain protease (Clostridium botulinum); Multiplex microsphere protease cleavage assay; inhibition, % at 10 µM; actives 0.22% (n = 360,000); AID 588497, 2011; in the data active = inhibition above about 35%, passing the limit was not always enough; inconclusive = no clear call, values can overlap the other calls; also: plate controls were buffer without enzyme for full effect and enzyme alone for no effect
Bead autofluor – compound fluorescence in toxin protease inhibitor counterscreen | compound autofluorescence counterscreen, microsphere flow cytometry; active compounds read high | actives 3.1% (n = 360,000) | fluorescence intensity (concentration not given with the values); in the data active = fluorescence intensity above about 16000; inconclusive = no clear call, values can overlap the other calls
TcdB inh – TcdB glycohydrolase inhibitors, primary screen, biochemical, single point, plate reader. Toxin B (Clostridioides difficile), P18177. TcdB glycohydrolase enzymatic assay. inhibition, % at 9.99 µM. actives 0.24% (n = 350,000). AID 652162, 2013; in the data active = inhibition above about 10%
Target sequence (P18177 whole entry, looked up): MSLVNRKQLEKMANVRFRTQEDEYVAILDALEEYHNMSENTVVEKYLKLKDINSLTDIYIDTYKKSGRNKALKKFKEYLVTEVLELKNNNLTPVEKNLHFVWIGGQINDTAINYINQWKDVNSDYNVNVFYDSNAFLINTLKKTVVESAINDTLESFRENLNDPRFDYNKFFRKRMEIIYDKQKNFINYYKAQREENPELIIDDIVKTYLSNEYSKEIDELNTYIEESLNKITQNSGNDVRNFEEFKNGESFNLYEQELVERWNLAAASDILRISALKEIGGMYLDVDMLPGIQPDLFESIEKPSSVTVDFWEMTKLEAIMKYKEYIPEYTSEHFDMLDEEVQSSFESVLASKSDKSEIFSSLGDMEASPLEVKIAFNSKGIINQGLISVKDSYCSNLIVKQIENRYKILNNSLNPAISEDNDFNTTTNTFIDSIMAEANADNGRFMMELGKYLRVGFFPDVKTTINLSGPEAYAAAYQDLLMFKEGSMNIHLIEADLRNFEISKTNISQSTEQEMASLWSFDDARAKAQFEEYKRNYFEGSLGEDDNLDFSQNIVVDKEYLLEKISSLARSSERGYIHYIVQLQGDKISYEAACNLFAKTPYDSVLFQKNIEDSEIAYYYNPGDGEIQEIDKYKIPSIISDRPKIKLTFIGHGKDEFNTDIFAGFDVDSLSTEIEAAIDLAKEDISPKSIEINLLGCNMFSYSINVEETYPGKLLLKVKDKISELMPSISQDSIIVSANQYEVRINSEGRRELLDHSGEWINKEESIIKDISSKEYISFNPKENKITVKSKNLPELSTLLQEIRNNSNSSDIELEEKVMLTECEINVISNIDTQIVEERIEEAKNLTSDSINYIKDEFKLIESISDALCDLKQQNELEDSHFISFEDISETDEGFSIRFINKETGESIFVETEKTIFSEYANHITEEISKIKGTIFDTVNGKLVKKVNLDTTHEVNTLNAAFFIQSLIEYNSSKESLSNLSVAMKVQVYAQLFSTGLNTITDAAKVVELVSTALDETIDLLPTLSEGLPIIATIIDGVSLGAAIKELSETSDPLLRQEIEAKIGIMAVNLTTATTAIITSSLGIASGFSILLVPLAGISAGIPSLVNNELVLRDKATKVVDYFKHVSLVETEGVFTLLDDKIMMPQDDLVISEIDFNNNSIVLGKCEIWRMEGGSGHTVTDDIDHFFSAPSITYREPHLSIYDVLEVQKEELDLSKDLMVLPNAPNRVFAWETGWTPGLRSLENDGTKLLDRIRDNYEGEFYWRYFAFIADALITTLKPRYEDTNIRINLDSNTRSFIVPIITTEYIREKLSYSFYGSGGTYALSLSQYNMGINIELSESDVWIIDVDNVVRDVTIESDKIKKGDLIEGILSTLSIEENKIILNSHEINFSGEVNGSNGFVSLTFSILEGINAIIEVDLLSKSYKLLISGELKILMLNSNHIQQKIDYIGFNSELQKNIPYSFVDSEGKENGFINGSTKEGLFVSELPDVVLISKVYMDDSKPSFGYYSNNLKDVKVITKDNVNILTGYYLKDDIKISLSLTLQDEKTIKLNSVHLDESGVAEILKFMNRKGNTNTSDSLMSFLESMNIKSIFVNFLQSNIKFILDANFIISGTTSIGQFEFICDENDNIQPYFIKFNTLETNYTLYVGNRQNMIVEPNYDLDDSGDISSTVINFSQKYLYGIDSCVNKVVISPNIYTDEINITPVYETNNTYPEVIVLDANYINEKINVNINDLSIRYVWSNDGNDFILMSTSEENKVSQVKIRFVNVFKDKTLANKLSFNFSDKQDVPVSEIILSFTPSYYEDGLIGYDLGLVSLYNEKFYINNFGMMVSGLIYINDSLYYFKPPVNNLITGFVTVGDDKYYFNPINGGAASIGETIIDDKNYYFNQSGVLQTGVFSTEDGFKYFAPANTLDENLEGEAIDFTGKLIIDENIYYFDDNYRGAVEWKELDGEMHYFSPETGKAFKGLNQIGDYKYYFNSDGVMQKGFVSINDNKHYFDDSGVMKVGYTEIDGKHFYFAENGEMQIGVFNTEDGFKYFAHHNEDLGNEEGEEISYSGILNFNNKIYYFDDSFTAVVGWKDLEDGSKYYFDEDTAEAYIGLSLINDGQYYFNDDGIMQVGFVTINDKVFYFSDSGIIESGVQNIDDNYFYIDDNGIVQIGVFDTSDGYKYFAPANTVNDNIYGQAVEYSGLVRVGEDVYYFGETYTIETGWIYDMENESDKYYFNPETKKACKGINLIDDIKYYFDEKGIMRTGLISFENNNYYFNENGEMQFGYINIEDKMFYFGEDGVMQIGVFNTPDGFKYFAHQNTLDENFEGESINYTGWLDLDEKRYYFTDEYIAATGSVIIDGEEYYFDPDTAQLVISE
Anthrax LF prot – Bacillus anthracis LF protease inhibitors, primary screen, biochemical, multiplex microsphere, MLPCN library | Lethal factor (Bacillus anthracis), P15917 | inhibition, % at 10 µM | actives 0.12% (n = 360,000) | multiplex microsphere protease cleavage assay; in the data active = inhibition above about 30%; inconclusive = no clear call, values can overlap the other calls; also: plate controls were buffer without enzyme for full effect and enzyme alone for no effect
BoNT-A LC CP1 – BoNT/A light chain protease inhibitors, confirmation, biochemical, flow cytometry, cherry pick 1; actives 3% (n = 720); shares compounds with BoNT F protease; multiplex microsphere protease assay; inhibition, % at 10 µM; AID 602139, 2011; in the data active = inhibition above about 32%
BoNT-F LC CP1 – BoNT/F light chain protease inhibitors, confirmation, biochemical, flow cytometry, cherry pick 1; shares compounds with BoNT F protease; multiplex microsphere protease cleavage assay; inhibition, % at 10 µM; 720 tested, under 10 active
Anthrax LF CP1 – Bacillus anthracis LF protease inhibitors, confirmation, biochemical, multiplex microsphere, cherry pick 1. shares compounds with BoNT F protease. inhibition, % at 10 µM. multiplex microsphere protease cleavage assay. 720 tested, under 10 active
* marks the source's active call; other numbers are inactive results; ? = inconclusive; nt = no result given. Unless noted, no rule for the calls is given here.

SMILES	BoNT A protease	BoNT F protease	Bead autofluor	TcdB inh	Anthrax LF prot	BoNT-A LC CP1	BoNT-F LC CP1	Anthrax LF CP1
CC1(C)CSC(Nc2ccc(F)c(Cl)c2)=N1	0	-16	3869	nt	3	nt	nt	nt
C/C=C/c1cnc2c(c1)C(=O)N([C@@H](C)CO)C[C@H](C)[C@H](CN(C)C(=O)Nc1ccc(C(F)(F)F)cc1)O2	nt	nt	nt	1	nt	nt	nt	nt
CC(C)CCN(C(=O)c1csnn1)C(C(=O)NC1CCCC1)c1ccc(F)cc1 (stereo unspecified)	3	91*	3226	1	6	-1	-2	-7
CCSc1ncnc2c1sc1nc3c(cc12)COC(C)(C)C3	3	36*	2577	2	2	-1	-8	-4
C[C@H](CO)N1C[C@H](C)[C@@H](CN(C)C(=O)Nc2ccccc2)Oc2c(NC(=O)Nc3ccc(F)cc3)cccc2C1=O	nt	nt	nt	0	nt	nt	nt	nt
COc1ccc(C(=O)Nc2nc(-c3ccc([N+](=O)[O-])cc3)c(-c3ccccc3)s2)cc1	29	15	2430	nt	31*	24	3	18
CCc1nnc(NC(=O)CN2CCN(Cc3ccccc3Cl)CC2)s1	-2	?	3362	0	42*	0	-2	-1
CCCn1c(SCC(=O)c2c[nH]c3ccccc23)nnc1-c1ccncc1	53*	-24	4586	nt	15	17	-9	17
CCCn1c(=O)c2c(nc3n2CCCN3Cc2ccccc2)n(C)c1=O	0	41*	2935	0	-10	-1	-4	-8
O=C(Nc1ccc(F)cc1)Nc1cccc(Br)c1	2	?	3227	2	32*	1	-6	-3
O=C(Nc1ccc(S(=O)(=O)N2CCc3ccccc3C2)cc1)C1CCCO1 (stereo unspecified)	-1	-10	11273	1	-4	nt	nt	nt
O=C(NCC1CC1)[C@H]1[C@H](CO)[C@H]2Cn3c(ccc(-c4cccnc4)c3=O)[C@@H]1N2Cc1nccs1	nt	nt	nt	-2	nt	nt	nt	nt
CCc1ccc(-c2cc(C(F)(F)F)n3nc(C(=O)Nc4cnn(Cc5ccc(C)cc5)c4)cc3n2)s1	7	3	11288	nt	0	3	5	3
O=C(O)c1ccc(NC(=O)c2cccc(S(=O)(=O)Nc3ccc(C(=O)O)cc3)c2)cc1	3	39*	3985	2	7	0	4	2
O=C(c1cccs1)c1ccc(-c2cccs2)s1	33*	11	3150	nt	35*	23	0	20
COc1ccc(/C(O)=C/c2nc3ccccc3n(-c3ccccc3)c2=O)cc1	2	37*	7212	nt	5	5	4	3
CCSc1nc2sc3c(c2c(=O)n1C1CCCCC1)CCN(C)C3	45*	11	5142	nt	29	1	-1	3
COC(=O)CSc1nc(N)c2c3c(sc2n1)C(c1ccccc1)SC(c1ccccc1)C3 (stereo unspecified)	30*	1	2397	nt	7	2	2	-3
O=C(C[C@H]1C=C[C@H](NC(=O)Nc2cccc(F)c2)[C@H](CO)O1)NCC1CCCCC1	nt	nt	nt	-1	nt	nt	nt	nt
CCNC(=O)C[C@H]1CC[C@H]2[C@@H](COc3ccc(NC(=O)Nc4ccc(F)cc4)cc3C(=O)N2C)O1	nt	nt	nt	-4	nt	nt	nt	nt
CCOC(=O)C1CCCN(CCC(=O)Nc2ccccc2)C1 (stereo unspecified)	-1	-5	?	nt	-1	nt	nt	nt
COc1ccc2c3c(n(C)c2c1)[C@@H](CO)N(C(=O)C1CCCC1)CC31CCN(C(=O)c2ccncc2)CC1	nt	nt	nt	-1	nt	nt	nt	nt
Cc1ccc2[nH]c(CNC(=O)C3CCCCC3)cc2c1	93*	-86	2959	0	3	-1	-10	-2
CC1CN=C(N(Cc2ccccc2)C(=O)Nc2ccccc2)S1 (stereo unspecified)	0	-8	?	nt	16	nt	nt	nt
CC(=O)c1ccc(S(=O)(=O)N2CCC(NC(=O)Nc3cccc(F)c3)CC2)cc1	0	-4	4077	2	3	nt	nt	nt
SMILES	BoNT A protease	BoNT F protease	Bead autofluor	TcdB inh	Anthrax LF prot	BoNT-A LC CP1	BoNT-F LC CP1	Anthrax LF CP1
N#Cc1ccccc1NC(=O)CN1CCN(Cc2ccccc2)CC1	2	46*	3660	2	-1	-2	-7	1
O=C(c1cccnc1)N1C[C@H]2[C@@H](c3ccccc31)[C@H](CO)N2C(=O)Nc1ccccc1F	nt	nt	nt	0	nt	nt	nt	nt
Cc1ccc(S(=O)(=O)N/N=C/c2cccc([N+](=O)[O-])c2)cc1	1	4	1969	nt	-1	nt	nt	nt
NS(=O)(=O)c1ccc(NC(=O)c2ccc(S(=O)(=O)N3CCc4ccccc43)cc2)cc1	0	2	2543	0	0	nt	nt	nt
Cc1ccc(-c2ccc([C@@H]3[C@@H](CO)N4C(=O)CN(C(=O)c5cccnc5)C[C@@H]34)cc2)cc1	nt	nt	nt	1	nt	nt	nt	nt
COc1ccccc1-c1nc2cc3ccccc3cc2nc1-c1ccccc1	48*	10	2643	1	19	14	3	14
Clc1ncnc2c1oc1ccccc12	-1	-44	4242	nt	1	nt	nt	nt
CCC(=O)N1C[C@@H](C)[C@@H](OC)CN(C)C(=O)c2cc(NS(C)(=O)=O)ccc2OC[C@@H]1C	nt	nt	nt	-1	nt	nt	nt	nt

Screening results: PubChem BioAssay, several laboratories
